# Most compounds without a hit are left out; they make up all but 19% or so of the library.
# Shiga inhibitor – Shiga toxin inhibition. Vero cells, Shiga toxin protein synthesis inhibition reporter. inhibition, % at 38.7 µM. 290,000 compounds, 9.2% hits. AID 2315; in the data active means inhibition mostly above about 28%, no sharp cut-off; inactive means mostly below about 43%; further: 0% is about no effect
# Pf growth 48h – P. falciparum growth inhibition at 48 hours (one generation). AID 504832. Potency, µM (highest dose often 28.7 µM), inactives show top-dose activity change, negative = inhibition, usual class: inhibitors. 310,000 compounds, 5.9% hits. P. falciparum luciferase growth in erythrocytes, 48 h; further: potency means the concentration at half of the fitted maximal effect; on the % scale 0 is the no-effect control and ±100 the full control effect
#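 Compounds are pin-transferred into medium, infected erythrocytes (2% hematocrit, 0.1% parasitemia final) are added, and plates sit one parasite generation at 37 C in 5% CO2. Detection reagent is then added and luminescence measured.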
# SARS PLpro yeast – blocks SARS-CoV papain-like protease in a yeast assay; S. cerevisiae expressing SARS-CoV PLpro, growth rescue; Potency, µM (series often up to 32.9 µM), for the others: at the top dose activity, positive = growth rescue, usual class: activators; 330,000 compounds, 0.19% hits; calls by dose curve; further: potency means the concentration at half of the fitted maximal effect; 0% is about no effect; nearly all actives have a fitted effect of over 55% in size
# AMA1 RON2 block – inhibitors of Plasmodium falciparum AMA1-RON2 interaction; AlphaScreen AMA1-biotinylated RON2 peptide binding; Potency, µM (top dose mostly 58.2 µM), for the others: at the top dose activity change, negative = inhibition, usual class: inhibitors; 360,000 compounds, 0.2% hits;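 further: potency means the concentration at half of the fitted maximal effect; 0% = vehicle wells and -100% = peptide control; nearly all actives have a fitted effect of over 45% in size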
#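 AMA1 (3D7) with his tag at 25 nM final met compounds first, then biotinylated RON2 peptide at 25 nM; detection used donor plus acceptor beads, 10 µg/mL apiece, read by AlphaScreen after 30 min at room temperature.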
# Pf growth 96h – inhibits malaria parasite growth, 96 h. Potency, µM (titrated, usually from 28.7 µM), for the others: at the highest dose activity change, negative = inhibition, hits mostly inhibitors. 320,000 compounds, 6.9% hits. P. falciparum luciferase reporter growth, 96 h; further: potency means the concentration at half of the fitted maximal effect; on the % scale 0 is the no-effect control and ±100 the full control effect
#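 Plates of compound plus infected erythrocytes (2% hematocrit, 0.05% parasitemia final) incubate 96 hours, 37 C, 5% CO2. Detection reagent added; reduced luminescence from the parasites' luciferase reporter flags inhibition.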
# CHX counter – counter-screen hit for Shiga toxin inhibitors, cycloheximide | AID 2314 | 300,000 compounds, 12% hits | max response, % | cell reporter, cycloheximide protein synthesis inhibition counterscreen; in the data active means max response mostly above about 13%, no sharp cut-off; inactive means mostly below about 14%; further: read at 38.3 µM for the half of the compounds with a filed dose; 0% is about no effect
# * = called active by the depositor; u = inconclusive; x = no result shown; [ ] = another dose, or the depositor's remark. Unless noted, the call rests on the fitted dose curve; in most records, active means well fitted curve in the direction sought with a large enough effect; inconclusive means small, poorly fitted or top-dose-only effect, or another doubt; inactive means no such curve, though single readings can be large; an effect the other way counts as inactive or inconclusive.
SMILES,Shiga inhibitor,Pf growth 48h,SARS PLpro yeast,AMA1 RON2 block,Pf growth 96h,CHX counter
Cc1ccc(S(=O)(=O)Oc2cccc(/C=N/n3cnnc3)c2)cc1,21,35%,-2%,-11%,101%,10
O=C(CCc1nnc2n(Cc3ccc(F)cc3)c(=O)c3ccccc3n12)N1CCN(c2ccccn2)CC1,-8,u,0%,10%,-22%,15
CN1C(=O)c2ccc(N3CCCC3)cc2C1=O,55*,81%,3%,28%,29%,15*
CCOC(=O)C(CC(=O)c1ccccc1)CC(=O)c1ccccc1,113*,75%,-1%,15%,75%,39*
OC(C#CCN1CCOCC1)c1cccs1 (stereo unspecified),-6,12%,9%,20%,19%[5.75 µM],37*
Cc1cc(C(=O)CN2C(=O)c3cccc(N)c3C2=O)c(C)n1Cc1cccs1,84*,x,1%,16%,11%,34*
COc1ccc(C(=O)Nc2cc(C)cc(C)c2)cc1S(=O)(=O)N1CCOCC1,-16,-8%,3%,11%,15%,9
COc1ccc(N2CCN(C(=O)c3cc(-c4cccs4)nc4ccccc34)CC2)cc1,13,u,-5%,13µM*,u,7
Cc1cc(CN(C)C(=O)CCc2nnc(Cc3cccc(C(F)(F)F)c3)o2)on1,58*,13%,-2%,7%,u,33*
CCC/C=C(\CCC)C(NC(=O)OCC(C)C)c1ccc(C(=O)OC)cc1 (stereo unspecified),-11,u,-9%,19%,u,-3
CC(C)NCC(O)COc1ccc(Br)cc1 (stereo unspecified),25,u,0%,16%,3%,-3
Cc1nonc1NC(=O)OC1CCCCC1,8,u,-3%,25%,1µM*,-6
CCN(CC)C(=O)c1ccc(-c2nnc(Nc3cccc(O)c3)c3ccccc23)cc1,x,2.9µM*,-3%,-4%,-13%,1
O=C(CN(c1cccc(C(F)(F)F)c1)S(=O)(=O)c1ccc(Cl)c([N+](=O)[O-])c1)NCc1ccc(F)cc1,15,u,4%,-4%[11.6 µM],15µM*,6
COc1cc(NC(=O)c2ccc(NS(=O)(=O)c3c(C)noc3C)cc2)cc(OC)c1,17,u,2%,-10%,0.33µM*,-3
COCCNC(=O)C(NC(=O)C1CCCCC1)C(C)C (stereo unspecified),14,13%,-8%,2%,0.74µM*,-6
COc1ccc(CCN(C)Cc2nc(Cc3ccc(OC)c(OC)c3)no2)cc1OC,-11,-11%,0%,4%,343%,-3
CCn1c(CCc2ccccc2)nc2ccccc21,27,u,-1%,-6%,0.13µM*,32*
Cn1c(-c2ccc3c(c2)OCO3)cnc1N,-4,-29%,6%,28%,u,13*
CS(=O)(=O)N(CC(=O)N1CCCCC1)c1cccc(F)c1,-8,22%,0%,-3%,-15%,-3
CC(C)(C)c1ccc(/C=N/N2C(=O)CSC2=S)cc1,30,3%,1%,32%,-8%,16*
COc1ccccc1/C=N/NC(=O)c1csc(C)c1C,39*,55%,23%,1%,33%,15*
CN1CCN(NC(=S)NC2CCCC2)CC1,-5,-18%,0%,-4%,u,-5
O=C(Nc1cnn(Cc2c(Cl)cccc2Cl)c1)c1ccc([N+](=O)[O-])cc1,87*,u,-2%,-8%,13µM*,53*
COc1ccc(-c2nnc(SCC(=O)N3CCCC3)o2)cc1OC,x,x,x,12%,x,x
SMILES,Shiga inhibitor,Pf growth 48h,SARS PLpro yeast,AMA1 RON2 block,Pf growth 96h,CHX counter
Cc1cc(C)n(-c2ccc(C(=O)Nc3ccc4c(c3)OCO4)cc2)n1,26,x,-1%,-1%,-16%,15
CCOC(=O)C1CCN(Cc2ccc(OCc3ccccc3)cc2)CC1,6,10%,0%,u,0%,3
O=C(Nc1cccc2ccccc12)c1csc([C@@H]2C[C@H](O)[C@@H](CO)O2)n1,x,x,x,1%,x,x
CCOc1cc(C)c(Cl)cc1S(=O)(=O)N1CCCC1,-5,-16%,-5%,-2%,0.93µM*,-1
COc1cc(/C=C/C(=O)O)ccc1OS(=O)(=O)c1ccc(C)cc1,20,-16%,-1%,-5%,2%,0
CC1CCN(c2ccc(C=O)o2)CC1,27,-26%,1%,-11%,0.23µM*,10
COc1ccc(OC)c(C2=Nn3c(nnc3-c3cc(OC)ccc3OC)SC2)c1,-5,x,x,x,x,12

# Screening data as filed in PubChem BioAssay.
